Results reported in PubChem BioAssay AID435019 (Southern Research Specialized Biocontainment Screening …, 2010).
About 1,200 (52%) of roughly 2,300 compounds were called active. The rule behind the calls is not given here. The set was probably picked from earlier hits. Some of the results follow. Potency and affinity values are given separately.

assay: mammalian cell cytotoxicity, dose response, cytotoxicity control for M. tuberculosis inhibitor project (AID 435019); conditions: cytotoxicity counter-screen; series mostly up to 40 µM; viability: at the top concentration;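 note: 0% = background wells and 100% = vehicle-treated cells; lower values mean fewer viable cells so more cytotoxicity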

SMILES | viability
C=CCN(CC(=O)c1sc(C(=O)OCC)nc1C)c1cccc(Br)c1 | 91.5% (inactive)
CCCCOC(=O)c1ccc(O)cc1 | 95% (inactive)
[O-][n+]1c2ccccc2c2n1CCN1CCOC21c1ccc(Cl)cc1 (configuration not stated) | 85.2% (inactive)
Cc1nonc1NC(=O)CSc1ccc(-c2ccccc2)nn1 | 90.2% (inactive)
O=C(OCC(=O)c1cccs1)C1=COCCO1 | 98.4% (inactive)
CCCCn1nc(C(=O)Nc2ccccc2N2CCCC2)c2ccccc2c1=O | 82.5% (inactive)
COC(=O)COc1ccc(-c2nn(C)c(=O)c3ccccc23)cc1 | 93.7% (inactive)
COc1cc(CNC(=O)CCCCCCC(C)C)ccc1O | 93% (inactive)
COC(=O)Cn1nc(-c2ccccc2)c2cc(Cl)ccc21 | 88% (inactive)
CC1=CC(=O)NP(=O)(Oc2ccc3ccccc3c2)N1 (configuration not stated) | 93.5% (inactive)
CC(=O)Oc1ccc2occ(C(=O)c3cccs3)c2c1 | 102% (inactive)
Nc1nc2ccccc2n1/N=C/c1ccc(Br)cc1 | 95.2% (inactive)
CC(C)(C)Nc1nc(NC(C)(C)C)nc(-n2ccnc2)n1 | 90.2% (inactive)
CCOC(=O)CNC(=O)CNC(=O)c1nn(-c2ccc(OC)c(Cl)c2)c(=O)c2ccccc12 | 99% (inactive)
CCOC(=O)c1ccc(-n2c(CCC(=O)O)ccc2-c2cccs2)cc1 | 96.7% (inactive)
CC(C)OC(=O)c1ccc(N)cc1 | 102% (inactive)
CCc1ccc(NC2=NCC(c3ccccc3)S2)cc1 (configuration not stated) | 87.4% (inactive)
CC(C)OC(=O)c1ccc(NC(=S)NC(=O)c2cncc(Br)c2)cc1 | 94.2% (inactive)
Cc1[nH]nc(SCC(=O)NCc2ccccc2)c1[N+](=O)[O-] | 90.9% (inactive)
COc1ccc(-c2ccc(-c3noc(C(C)C)n3)c(OC)n2)cc1 | 81.4% (inactive)
Cc1ccc(Cl)cc1NC(=O)CN1CCN(S(=O)(=O)N2CCOCC2)CC1 | 90.4% (inactive)
Cc1ccc(C(=O)C2CCN(CC(=O)Nc3nc(C)cs3)CC2)cc1 | 83.6% (inactive)
CCCCNC(=S)N/N=C/c1cccc(OCC)c1O | 95.4% (inactive)

SMILES | viability
CCOC(=O)CN[C@H]1CCC2C3CC=C4C[C@@H](O)CC[C@]4(C)C3CC[C@@]21C (some centres not stated) | 95.8% (inactive)
Cc1ccc(C(=O)ONc2ccc(N=O)cc2)cc1 | 89.5% (inactive)
COc1ccc(NC(NC(=O)c2ccc(OC)cc2)C(Cl)(Cl)Cl)cc1 (configuration not stated) | 85.7% (inactive)
CCOC(=O)c1nn(-c2ccc(C)cc2)c2nc(Nc3ccccc3)cc(=O)n12 | 94.8% (inactive)
Cn1nc([N+](=O)[O-])nc1Sc1ccc(C(C)(C)C)cc1 | 84.8% (inactive)
Cn1cnc(Sc2ncnc3nc[nH]c23)c1[N+](=O)[O-] | 82.1% (inactive)
Cc1cc(C)n(-c2cc(C(C)(C)C)nc3c(-c4ccccc4)cnn23)n1 | 85% (inactive)
Cc1cc(-c2nnc3n2CCCCC3)c(C)n1-c1ccccc1 | 90.5% (inactive)
C/C(=N\N(Cc1ccccc1)c1ccccc1)c1ccncc1 | 88.6% (inactive)
CCOC(=O)CSc1nnc(-c2ccc(S(=O)(=O)NCc3cccs3)cc2)o1 | 100% (inactive)
Cn1c(=S)c2[nH]c(SCCN3CCCC3)nc2n(C)c1=O | 93% (inactive)
CCOC(=O)CNc1ccc(C(=O)OCC)cc1[N+](=O)[O-] | 102% (inactive)
CCCc1cc(C(N)=S)ccn1 | 94.8% (inactive)
CCCn1c(=N)n(CC(=O)c2ccc(OCC(=O)OC)cc2)c2ccccc21 | 97.9% (inactive)
Cc1ccc(S(=O)(=O)N2CCC(C(=O)OCc3ccccc3)CC2)cc1C | 96.3% (inactive)
NC(=O)c1cccn1-c1ncc(C(F)(F)F)cc1Cl | 106% (inactive)
CCOC(=O)C1=NOC(CNc2ncc(C(F)(F)F)cc2Cl)C1 (configuration not stated) | 97.5% (inactive)
CCOC(=O)c1ccc(N=C2SC(C(=O)Nc3ccc(C(=O)O)cc3)CC(=O)N2Cc2cccs2)cc1 (configuration not stated) | 90.3% (inactive)
Cc1cc(C2=NNC(=NC3CCCCC3)SC2)c(C)n1-c1c(C)n(C)n(-c2ccccc2)c1=O | 98.9% (inactive)
S=C(NCCN1CCOCC1)N/N=C/c1cccs1 | 89.9% (inactive)
Cc1ccc(C)c2nc(N3CCCC3)c(C#N)cc12 | 91.6% (inactive)
Cc1nc(SCC(=O)NC2CCCCC2)[nH]c(=O)c1C | 95.2% (inactive)
CC1CCCC(C)N1C(=O)COC(=O)c1cc(-c2cccs2)nn1-c1ccccc1 (configuration not stated) | 101% (inactive)

SMILES | viability
CCOC(=O)COc1ccc(C2CC(C)=NN2c2ccccc2)cc1 (configuration not stated) | 96.7% (inactive)
O=C(CCN1C(=O)C2C3C=CC(C3)C2C1=O)Oc1ccc2ccccc2c1 (configuration not stated) | 94.8% (inactive)
O=C(COC(=O)C1CCN(c2ccc(C(F)(F)F)cn2)CC1)Nc1ccc(F)cc1[N+](=O)[O-] | 95.2% (inactive)
O=C(Cc1ccc(Nc2nc3ccc(Br)cc3[nH]2)cc1)NCCc1cccs1 | 86.8% (inactive)
Brc1cccc2sc(N3CCN(c4ccccc4)CC3)nc12 | 85.2% (inactive)
Cc1[nH]n(S(=O)(=O)Cc2ccccc2)c(=O)c1N=Nc1ccccc1Cl | 105% (inactive)
CN1CCN(c2c(F)cc3c(=O)c(C(=O)O)cn4c3c2OCN4C)CC1 | 98.7% (inactive)
C=C(C)C1CC=C(CN2CCN(Cc3ccccc3)CC2)CC1 (configuration not stated) | 93.8% (inactive)
Cc1cccc(C2=N/C(=C\c3cccs3)C(=O)O2)c1 | 104% (inactive)
Cn1c(=O)c2[nH]c(-c3ccc(S(=O)(=O)O)cc3)nc2n(C)c1=O | 94.3% (inactive)
C=CCOC(=O)COc1ccc2c(C)c(CC)c(=O)oc2c1 | 99.1% (inactive)
C/C(CCc1ccc2c(c1)OCO2)=N\NC(=S)NC(C)C | 81.8% (inactive)
Cc1ccc(/C=N/NC(=S)NC(C)C)o1 | 97.9% (inactive)
CCCCCCC[N+](CC)(CC)CCCCc1ccc(Cl)cc1 | 89.3% (inactive)
COc1cc(/C=N/N2CCOCC2)ccc1OCc1ccc(Cl)cc1 | 85.8% (inactive)
COc1ccccc1/C=C/C(=O)Nc1ccc(S(=O)(=O)Nc2cc(C)on2)cc1 | 91.3% (inactive)
COc1ccc(N=Cc2c(OC)ccc3ccccc23)cc1 | 90% (inactive)
Cc1cn(-c2ccc(Br)cc2)[nH]c1=O | 96.3% (inactive)
CN(C(=O)COC(=O)c1ccc([N+](=O)[O-])cc1Cl)C1CCCCC1 | 101% (inactive)
COc1ccccc1N(O)C1CC(=O)N(c2ccc(Br)cc2)C1=O (configuration not stated) | 94.8% (inactive)
O=C(OCC(=O)c1c[nH]c2ccccc12)c1cc(Br)ccc1O | 94.9% (inactive)
COc1cccc(COC(=O)c2ccc3c(=O)n4c(nc3c2)CCC4)c1OC | 83% (inactive)
C=CCn1c(N)cc(=O)nc1SC(CC)C(=O)Nc1ccc(C(C)=O)cc1 (configuration not stated) | 102% (inactive)

SMILES | viability
NC(=O)c1ccc(N=Cc2ccc([N+](=O)[O-])s2)cc1 | 80.4% (inactive)
CCN(CC)C(=S)SSC(=S)N(CC)CC | 85.7% (inactive)
C/C(=C\C(=O)c1ccccc1)Nc1ccc(Cl)c(Br)c1 | 99.4% (inactive)
O=C(CSCC(=O)Nc1ccc2ccccc2c1)NCc1ccccc1 | 105% (inactive)
COC(=O)C(C)Oc1cc(C)ccc1COc1ccc(-n2nc(C)n(C(F)F)c2=O)cc1 (configuration not stated) | 87.3% (inactive)
CC1=NN(c2ccccc2)C(=O)/C1=C\c1c(C)[nH]n(-c2ccccc2)c1=O | 83.9% (inactive)
Cc1[nH]n(-c2ccccc2)c(=S)c1C=NCCCN=Cc1c(C)[nH]n(-c2ccccc2)c1=S | 96.7% (inactive)
O=C(NC1CCN(C(=O)N2c3ccccc3Sc3ccccc32)CC1)c1ccccc1F | 86.3% (inactive)
Oc1ccc(/C=N/NC(=S)N2CCOCC2)cc1 | 84.3% (inactive)
CC1CCN(c2nc(Cl)nc(Nc3ccc([N+](=O)[O-])cc3)n2)CC1 | 88.8% (inactive)
O=c1c2cc(Br)cc(Br)c2oc2nc3n(c(=O)c12)CCCS3 | 100% (inactive)
Cc1ccc(C2=NNC3(CCOC(C)(C)C3)S2)cc1 (configuration not stated) | 106% (inactive)
Cc1cccc2c1N(CCCOc1ccc(C(C)(C)C)cc1)C(=O)C2=O | 84% (inactive)
CCOc1ccc(N/C(C)=C/C(=O)c2ccc3c(c2)OCCO3)cc1 | 97.4% (inactive)
Cc1ccc(NN=C2c3ccccc3-c3ccccc32)cc1 | 92% (inactive)
CC1(c2nnc(-c3ccncc3)o2)CC(c2ccccc2)=NO1 (configuration not stated) | 92.3% (inactive)
Cc1ccnc(NC(=O)COc2ccc3c(c2)CCC3)c1 | 97.4% (inactive)
O=C1C(Cl)=C(N2CCOCC2)C(=O)N1c1cccc(Cl)c1 | 91.6% (inactive)
O=C(CN1CCN(c2ccc(F)cc2)CC1)N1CCC(Cc2ccccc2)CC1 | 85.5% (inactive)
COc1ccc(/C=N/OCC(=O)OCC(=O)N(C)c2ccccc2)cc1 | 91.8% (inactive)
O=C1C2C(c3ccccc3)(C(=O)N1c1ccc(Cl)cc1)C2(c1ccccc1)c1ccccc1 (configuration not stated) | 90.5% (inactive)
COc1ccc(NC2(c3ccc(Cl)cc3)C(=O)c3ccccc3C2=O)cc1 | 94.8% (inactive)
CC1(c2ccc(OC(F)F)cc2)NC(=O)N(CC(=O)c2ccc3c(c2)OCO3)C1=O (configuration not stated) | 93.4% (inactive)

SMILES | viability
COC(=O)CCn1c(C)cc(C(=O)COc2ccccc2C(N)=O)c1C | 81.6% (inactive)
c1ccc(-c2ccccc2OCCCCn2ccnc2)cc1 | 80.4% (inactive)
CCCn1nnnc1NC(=O)c1ccc(C)cc1Cl | 90.1% (inactive)
CCCc1cc2c(cc1NC(=O)c1ccccc1Cl)OCO2 | 91.1% (inactive)
Nc1nc(-c2cccc(F)c2)cs1 | 87.4% (inactive)
NC1=NC[C@H](Cc2ccc(O)cc2)N1CCc1cccc2ccccc12 | 85% (inactive)
N#CC1=C(N)NC(SCC(=O)c2ccccc2)=C(C#N)C12CCCC2 | 82.1% (inactive)
CCOC(=O)CSC1=C(C#N)C(c2ccc(C)cc2)C2=C(CCCC2=O)N1 (configuration not stated) | 95.6% (inactive)
CCOC(=O)CSc1nnc(NC(=O)c2ccc3c(c2)OCO3)s1 | 93.7% (inactive)
C=C(C)C1CCC(C)=C1COC(=O)Nc1ccccc1 (configuration not stated) | 81.2% (inactive)
Cc1ccc(C(=O)OCc2nnc(-c3ccccc3)o2)s1 | 94.3% (inactive)
CC(C)C(=O)Nc1cccc(-c2nc3ccccc3c(=O)o2)c1 | 101% (inactive)
CCOC(=O)c1ccc(N2CC(O)=C(c3nc4ccccc4c(=O)[nH]3)C2=N)cc1 | 94.1% (inactive)
O=C(CSc1nn(-c2ccc(F)cc2)c(=S)s1)NCC1CCCO1 (configuration not stated) | 92.4% (inactive)
Cc1nn(-c2ccccc2)c(Cl)c1/C=N/NC(=O)c1ccc(CNc2ccccc2)o1 | 96.3% (inactive)
Cc1ccc(C(=O)CCC(=O)OCC(=O)Nc2c(C)nn(-c3ccccc3)c2C)cc1 | 101% (inactive)
CCOC(=O)C(/C=C(\C#N)C(=O)OCC)=C(/N)N1CCN(c2ccc(Cl)cc2)CC1 | 90.8% (inactive)
CCN1CCN(c2oc(COc3ccc(-c4ccccc4)cc3)nc2C#N)CC1 | 81.5% (inactive)
Clc1ccc(-c2cc3ccccc3nc2N2CCCC2)cc1 | 85.9% (inactive)
O=C1C2C(C(=O)N1/N=C/c1ccc([N+](=O)[O-])o1)C1C=CC2C12CC2 (configuration not stated) | 99% (inactive)
